Consider 43 compounds from the antibiotic and cytotoxicity screens of Wong et al. (2023).

About 3,300 (8.5%) of roughly 39,000 compounds were called active. Shown is part of a subset that was picked to be rich in actives.

The subject of this test is HepG2. As to the kind of experiment: cytotoxicity call (relative viability < 0.9). The note with it: 10 µM.
`COc1ccc(C)c2c1CCCC2=O`: the cytotoxicity call is “inactive”.

Regarding `CC(C)C#Cc1cnc2c(c1)C(=O)N([C@H](C)CO)C[C@H](C)[C@@H](CN(C)C(=O)c1ccc3c(c1)OCO3)O2`, the cytotoxicity call is “inactive”.

`C[C@H]1CN([C@@H](C)CO)C(=O)c2cccc(NC(=O)C3CCCCC3)c2O[C@H]1CN(C)Cc1ccc(C(=O)Nc2ccccc2N)cc1`: the cytotoxicity call is “active”.

For `CC12CCC(O)CC1=CCC1C2CCC2(C)C(c3cccnc3)=CCC12` (stereo not drawn), the cytotoxicity call was “inactive”.

Take `COCCOC(=O)N1C(=O)[C@@]2(c3cc(C#CCNC(N)=O)ccc31)[C@H](C(=O)N1CCCCCCC1)[C@H]1C(=O)O[C@H](c3ccccc3)[C@H](c3ccccc3)N1[C@@H]2c1ccccc1OCCO`: the cytotoxicity call is “inactive”.

With `C[C@@H]1CN([C@@H](C)CO)C(=O)c2cc(NC(=O)CCC(F)(F)F)ccc2O[C@@H](C)CCCCO[C@H]1CN(C)Cc1ccc(C(F)(F)F)cc1`, the cytotoxicity call was “inactive”.

Take `Cc1cncc2cccc(S(=O)(=O)NCCN(C/C=C/c3ccc(Br)cc3)C/C=C/c3ccc(Br)cc3)c12`: the cytotoxicity call is “inactive”.

Consider `C[C@@H]1CN([C@@H](C)CO)C(=O)c2cc(-c3ccc(C#N)cc3)cnc2O[C@H]1CN(C)C(=O)Nc1ccc(C(F)(F)F)cc1`, for which the cytotoxicity call was “inactive”.

Take `C[C@@H]1CCCCO[C@H](CN(C)C(=O)C2CCCCC2)[C@H](C)CN([C@H](C)CO)C(=O)c2cc(NC(=O)NC3CCCCC3)ccc2O1`: the cytotoxicity call was “inactive”.

As for `C[C@H](CO)N1C[C@H](C)[C@@H](CN(C)C(=O)Nc2ccc(F)cc2)OCCCC[C@H](C)Oc2ccc(NC(=O)C3CCCCC3)cc2C1=O`, the cytotoxicity call was “inactive”.

On to `CCCC(=O)N(CCc1c[nH]c2ccccc12)[C@@H]1CC(C(=O)NCCO)=C[C@H](Oc2c(I)cc(CO)cc2OC)[C@H]1O`, for which the cytotoxicity call was “inactive”.

Consider `Nc1ncnc2c1ncn2[C@H]1O[C@@H](COP(=O)(O)OP(=O)(O)OP(=O)(O)O)[C@@H](O)[C@@H]1O`, for which the cytotoxicity call was “inactive”.

Take `C[C@@H]1CN([C@H](C)CO)C(=O)c2c(c3ccccc3n2C)-c2ccccc2CO[C@H]1CN(C)C(=O)Nc1ccccc1C(F)(F)F`: the cytotoxicity call was “inactive”.

In the case of `C[C@@H]1CCCCO[C@H](CN(C)Cc2ccc3c(c2)OCO3)[C@@H](C)CN([C@H](C)CO)C(=O)c2cc(NC(=O)Nc3cccc4ccccc34)ccc2O1`, the cytotoxicity call is “inactive”.

As to `C[C@H]1CN([C@@H](C)CO)C(=O)Cc2cc(NC(=O)Nc3ccccc3)ccc2O[C@H]1CN(C)Cc1ccc(Cl)c(Cl)c1`, the cytotoxicity call is “active”.

For `C[C@H](CO)N1C[C@H](C)[C@@H](CN(C)Cc2ccc(Cl)c(Cl)c2)OCCCC[C@H](C)Oc2ccc(NC(=O)Nc3ccccc3)cc2C1=O`, the cytotoxicity call is “active”.

For `O=C(C[C@@H]1C[C@H]2c3cc(NC(=O)c4cccnc4)ccc3O[C@H]2[C@@H](CO)O1)NCc1cc(F)ccc1F`, the cytotoxicity call is “inactive”.

Regarding `Nc1ccn([C@@H]2CS[C@H](CO)O2)c(=O)n1`, the cytotoxicity call was “inactive”.

On to `Cc1ccc(S(=O)(=O)Nc2ccc3c(c2)C(=O)N([C@@H](C)CO)C[C@H](C)[C@H](CN(C)C(=O)CCC(F)(F)F)OCCCC[C@@H](C)O3)cc1`, for which the cytotoxicity call was “inactive”.

As for `C[C@H](CO)N1C[C@H](C)[C@H](CN(C)S(=O)(=O)c2ccccc2)Oc2c(NC(=O)Nc3cccc4ccccc34)cccc2C1=O`, the cytotoxicity call is “inactive”.

With `COc1ccc(S(=O)(=O)Nc2ccc3c(c2)CC(=O)N([C@@H](C)CO)C[C@@H](C)[C@H](CN(C)Cc2ccc(C(=O)O)cc2)O3)cc1`, the cytotoxicity call is “inactive”.

For `C[C@H]1CCCCO[C@H](CN(C)S(=O)(=O)c2ccc(F)cc2)[C@@H](C)CN([C@@H](C)CO)C(=O)c2cc(NC(=O)Cc3ccccc3)ccc2O1`, the cytotoxicity call is “inactive”.

Consider `Cc1noc(C)c1S(=O)(=O)N(C)C[C@@H]1Oc2c(NS(=O)(=O)c3ccccc3)cccc2C(=O)N([C@H](C)CO)C[C@@H]1C`, for which the cytotoxicity call was “inactive”.

Consider `Cc1cc(O)c(-c2ccc([C@@H](C)CN)cc2)c2c1[nH]c(=O)c1sccc12`, for which the cytotoxicity call is “active”.

`O=C1CCNc2cc3ccccc3cc21`: the cytotoxicity call was “active”.

On to `Cc1cc(C(=O)Nc2cccc3c2O[C@@H](CN(C)C(=O)NC(C)C)[C@H](C)CN([C@H](C)CO)C3=O)n(C)n1`, for which the cytotoxicity call was “inactive”.

With `CC(C)NC(=O)Nc1cccc2c1O[C@H](CN(C)C(=O)Nc1ccc3c(c1)OCO3)[C@H](C)CN([C@H](C)CO)C2=O`, the cytotoxicity call was “inactive”.

Regarding `Cn1cnc(CCNC(=O)C[C@@H]2CC[C@@H]3[C@H](COC[C@@H](O)CN3C(=O)Nc3ccc(Cl)cc3)O2)c1`, the cytotoxicity call was “inactive”.

Regarding `C[C@@H]1CN([C@@H](C)CO)C(=O)Cc2cc(NC(=O)CCCCCC(=O)Nc3ccccc3N)ccc2O[C@H]1CN(C)Cc1ccc(C(F)(F)F)cc1`, the cytotoxicity call is “inactive”.

Turning to `O=C1CCC(c2ccc(O)cc2)CC1`, the cytotoxicity call was “inactive”.

Consider `C[C@H](CO)N1C[C@H](C)[C@H](CN(C)Cc2ccc(C(F)(F)F)cc2)OCCCC[C@H](C)Oc2ccc(NC(=O)Cc3ccccc3)cc2C1=O`, for which the cytotoxicity call is “inactive”.

As to `C[C@@H](N)c1ccc(C(=O)Nc2ccnc3[nH]ccc23)cc1`, the cytotoxicity call was “active”.

For `COc1ccc(S(=O)(=O)Nc2ccc3c(c2)C(=O)N([C@H](C)CO)C[C@H](C)[C@H](CN(C)C(=O)CCC(F)(F)F)OCCCC[C@@H](C)O3)cc1`, the cytotoxicity call is “inactive”.

Consider `O=C(CN1CCOCC1)N[C@H]1CC[C@@H](CCNC(=O)C2CCCCC2)O[C@@H]1CO`, for which the cytotoxicity call was “inactive”.

`Cl.Cl.OCCOCCN1CCN(C(c2ccccc2)c2ccc(Cl)cc2)CC1` (stereo not drawn): the cytotoxicity call was “inactive”.

For `CCC(=C(CC)c1ccc(O)cc1)c1ccc(O)cc1`, the cytotoxicity call is “active”.

For the compound `Cc1noc(C)c1S(=O)(=O)N(C)C[C@H]1Oc2ccc(NC(=O)CCCN(C)C)cc2C(=O)N([C@H](C)CO)C[C@@H]1C`, the cytotoxicity call is “inactive”.

As for `CC(C)NC(=O)Nc1ccc2c(c1)C(=O)N([C@H](C)CO)C[C@H](C)[C@@H](CN(C)CC1CCCCC1)OCCCC[C@H](C)O2`, the cytotoxicity call was “inactive”.

For the compound `NCCCC[C@@H](N)C(=O)N[C@@H](Cc1c[nH]c2ccccc12)C(=O)N[C@@H](CCCCN)C(=O)O`, the cytotoxicity call was “inactive”.

On to `CCC[C@@H](O)C#Cc1cnc2c(c1)C(=O)N([C@H](C)CO)C[C@H](C)[C@H](CN(C)S(=O)(=O)c1cccs1)O2`, for which the cytotoxicity call was “inactive”.

In the case of `C[C@H](CO)N1C[C@H](C)[C@@H](CN(C)CC2CC2)OCCCC[C@H](C)Oc2ccc(NC(=O)Nc3ccccc3)cc2C1=O`, the cytotoxicity call is “inactive”.

On to `Cc1ccc(S(=O)(=O)Nc2ccc3c(c2)CC(=O)N([C@H](C)CO)C[C@H](C)[C@H](CN(C)Cc2ccc(C(F)(F)F)cc2)O3)cc1`, for which the cytotoxicity call was “active”.

As for `Cn1c(=O)n2n(c1=O)[C@H](C1CC1)C=C1CN3[C@@H]([C@H](Cc4ccccc4)OC(=O)[C@@H]3Cc3ccc(-n4cc(CCC(=O)NO)nn4)cc3)[C@@H]12`, the cytotoxicity call was “inactive”.
